# Assay results from the supplement of paper PMC13380429.
# Experiments:
# [1] = test system: Vero E6 infected with SARS-CoV-2; assay: morphology score (similarity to uninfected cells); higher = more like uninfected cells; settings: 24 h
# [2] = test system: Vero E6 infected with SARS-CoV-2; assay: SARS-CoV-2 infection rate relative to infected DMSO; higher = more infection, active = 60 or less; settings: 24 h
SMILES,morphology score [1],SARS-CoV-2 infection rate [2]
CNC(=O)c1ccccc1Nc1nc(Nc2ccc(N3CCOCC3)cc2OC)ncc1Cl (10 µM),-0.217,97.5% (inactive)
NCCCC[C@H](N[C@@H](CCc1ccccc1)C(=O)O)C(=O)N1CCC[C@H]1C(=O)O [lisinopril] (10 µM),0.0957,100% (inactive)
C=C1CC/C=C(\C)CC[C@@H]2[C@@H]1CC2(C)C [g-caryophyllene] (10 µM),0.0545,95% (inactive)
Cc1cc(C(C)(C)CC(C)(C)C)ccc1OCCOCC[N+](C)(C)Cc1ccccc1 [methylbenzethonium-chloride] (10 µM),-0.0681,101% (inactive)
CC[N+]1(C)CCCC(OC(=O)C(O)(c2ccccc2)c2ccccc2)C1 (stereo unspecified) [pipenzolate] (10 µM),0.153,98% (inactive)
Cc1cn([C@H]2C=C[C@@H](CO)O2)c(=O)[nH]c1=O [stavudine] (10 µM),0.031,106% (inactive)
N=C(N)NN=C1C=CC(=NNC(N)=S)C=C1 [ambazone] (10 µM),0.129,104% (inactive)
COC[C@@H](c1ccc(C(F)(F)F)cc1)N1CCN(C2(C)CCN(C(=O)c3c(C)ncnc3C)CC2)C[C@@H]1C [vicriviroc] (10 µM),0.189,100% (inactive)
Oc1cc(CNC(=S)/C=C/c2cc(O)c(O)c(Br)c2)cc(O)c1O (0.833333 µM),0.194,104% (inactive)
CCOC(=O)c1ccc(O)cc1 [ethyl-paraben] (10 µM),-0.0381,104% (inactive)
Cc1sc2c(c1C)C(c1ccc(Cl)cc1)=N[C@@H](CC(=O)Nc1ccc(OCCOCCOCCOCCNc3cccc4c3C(=O)N(C3CCC(=O)NC3=O)C4=O)cc1)c1nnc(C)n1-2 (stereo partly specified) (10 µM),-0.0682,100% (inactive)
CCN(CC)CCOc1ccc(Cc2ccccc2)cc1 (10 µM),0.39,71% (inactive)
CC(=O)NCC(=O)N1[C@@H]2CC[C@H]1c1ccc(Nc3ncc(C(F)(F)F)c(NC4CCC4)n3)cc12 (0.833333 µM),-0.071,124% (inactive)
CCC(=O)O[C@@H]1CC(=O)O[C@H](C)C/C=C/C=C/[C@H](OC(C)=O)[C@H](C)C[C@H](CC=O)[C@H](O[C@@H]2O[C@H](C)[C@@H](O[C@H]3C[C@@](C)(OC(C)=O)[C@@H](OC(=O)CC)[C@H](C)O3)[C@H](N(C)C)[C@H]2O)[C@H]1OC [miocamycin] (10 µM),-0.0251,110% (inactive)
OCc1cc(C(O)CNCCCCCCOCCCCc2ccccc2)ccc1O (stereo unspecified) [salmeterol] (10 µM),0.465,54.5% (active)
C#C[C@]1(O)CC[C@H]2[C@@H]3CCC4=CC(=O)CC[C@@H]4[C@H]3C(=C)C[C@@]21CC [etonogestrel] (10 µM),0.249,90.5% (inactive)
N#Cc1c(O)c2c(-c3ccc(-c4ccccc4O)cc3)csc2[nH]c1=O (10 µM),0.0882,106% (inactive)

SMILES,morphology score [1],SARS-CoV-2 infection rate [2]
CC(=O)NNC(=O)N1Cc2ccccc2Oc2ccc(Cl)cc21 (10 µM),0.0638,97.5% (inactive)
O=C(OC(C(F)(F)F)C(F)(F)F)N1CCC(C(O)(c2ccc3c(c2)OCO3)c2ccc3c(c2)OCO3)CC1 (10 µM),0.159,93.5% (inactive)
CC1CCN(C(c2ccc(F)cc2)c2ccc(C(C)C(=O)O)cc2-c2ccc(C(F)(F)F)cc2)CC1 (stereo unspecified) (10 µM),0.0608,106% (inactive)
COc1ccc(Cn2ccc3ccc(C(=O)NO)cc32)cc1 (0.833333 µM),0.108,111% (inactive)
c1ccc2sc(SN3CCOCC3)nc2c1 [N-oxydiethylenebenzothiazole-2-sulfenamide] (10 µM),-0.00631,104% (inactive)
C=CC(=O)N1CCN(C(=O)CNc2cc(I)c(Cl)cc2O)CC1 [K-Ras(G12C)-inhibitor-12] (10 µM),-0.138,111% (inactive)
O[C@H]1CC[C@H](Nc2ncc3nc(Nc4c(F)cc(F)cc4F)n([C@H]4CCOC4)c3n2)CC1 (0.833333 µM),0.103,101% (inactive)
CN[C@H](CNC(=O)N1CCC[C@@H]([C@@H](OCCNC(=O)OC)c2cccc(Cl)c2)C1)C[C@H]1CCCOC1 (10 µM),-0.0283,105% (inactive)
C#Cc1cncc([C@@H]2CCCN2C)c1 [altinicline] (10 µM),0.0585,98.5% (inactive)
CC(C)Oc1cccc(CC(=O)N2CCC[C@](CC[N+]34CCC(c5ccccc5)(CC3)CC4)(c3ccc(Cl)c(Cl)c3)C2)c1 (10 µM),0.0196,110% (inactive)
O=c1[nH]c(=O)c2ccccc2o1 [carsalam] (10 µM),0.265,85% (inactive)
O=C(O)CCCC[C@@H]1CCSS1 [thioctic-acid] (10 µM),0.0028,106% (inactive)
CC(Cc1ccc(O)cc1)NCC(O)c1cc(O)cc(O)c1 (stereo unspecified) [fenoterol] (10 µM),-0.0121,106% (inactive)
CC(=O)C1=C(O)C=C2Oc3c(C(C)=O)c(O)c(C)c(O)c3C2(C)C1=O (stereo not drawn) [usniacin-(+)] (10 µM),0.117,108% (inactive)
C/C(=C\C(N)C(=O)O)CP(=O)(O)O (stereo unspecified) (10 µM),0.064,110% (inactive)
CCCN1CCC[C@@H]2Cc3n[nH]cc3C[C@H]21 [quinpirol-(-)] (10 µM),0.203,92.5% (inactive)
